From the supplement of paper PMC10646978
± gives the standard deviation.

Key:
Details in all cases: modulator concentration 10 µM
[1] = test system: RAW-Dual (murine macrophage reporter line); experiment: NF-kB reporter (SEAP) activity fold change vs agonist alone; higher = enhanced NF-kB activity
Outline: (§1)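 Compound reached 10 μM final in each well by pin transfer, onto RAW-Dual murine macrophage reporter cells seeded at 50 000 per well in 384-well plates. After 1 hour at 37 °C, the cells were stimulated overnight with a PRR agonist. SEAP in the supernatant was read with QUANTI-Blue at 620 nm absorbance for NF-κB, and Lucia luciferase was read with QUANTI-Luc luminescence for IRF. Each signal was turned into fold change against the mean agonist-only control on the same plate, and two replicate plates were averaged with propagated errors.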

[2] = test system: RAW-Dual (murine macrophage reporter line); experiment: IRF reporter (Lucia luciferase) activity fold change vs agonist alone; higher = enhanced IRF activity
Outline: as §1

[3] = test system: RAW-Dual (murine macrophage reporter line); experiment: viability score (confluency relative to resting cells, overnight) (fraction); higher = more viable, active = viable (0.7 or more)
Outline: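 RAW-Dual macrophages in 384-well plates were treated overnight with compound at 10 μM final. IncuCyte imaging recorded confluency, and IncuCyte software built two confluency masks across every imaged well. The viability score expresses confluency relative to resting cells and was judged against a cutoff, which a compound met only if both masks exceeded 70% of resting cells.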

[4] = agonist: CpG ODN 1826 0.5 ug/mL

Row | SMILES | NF-kB reporter [1, 4] | NF-kB reporter ([1]; agonist: LPS 0.1 ug/mL) | NF-kB reporter ([1]; agonist: MPLA […]) | IRF reporter ([2]; agonist: 3'3'-cGAMP 10 ug/mL) | IRF reporter ([2]; agonist: LPS 0.1 ug/mL) | IRF reporter ([2]; agonist: MPLA […]) | viability score [3]
1 | O=C(O)C=C(CC(=O)O)C(=O)O | 1.02 ± 0.084 | 1.05 ± 0.074 | 0.946 ± 0.021 | 0.996 ± 0.12 | 0.971 ± 0.038 | 0.983 ± 0.092 | 1 (active)
2 | NS(=O)(=O)c1ccc(F)cc1 | 0.947 ± 0.076 | 1.04 ± 0.076 | 0.997 ± 0.11 | 0.977 ± 0.031 | 1.24 ± 0.2 | 1.23 ± 0.17 | 1.02 (active)
3 | CC12CC3CC(C)(C1)CC(CNC(=O)c1ccc([N+](=O)[O-])cc1)(C3)C2 | 1.1 ± 0.1 | 0.895 ± 0.065 | 0.957 ± 0.09 | 0.999 ± 0.032 | 1.38 ± 0.22 | 1.48 ± 0.37 | 1 (active)
4 | COc1ccc(C(C)NC(=O)CCc2nnc3ccc(-c4ccc(C)c(C)c4)nn23)cc1OC (stereo unspecified) | 1.3 ± 0.23 | 1.06 ± 0.083 | 1.4 ± 0.38 | 0.301 ± 0.14 | 0.963 ± 0.088 | 0.623 ± 0.089 | 1.01 (active)
5 | O=c1sn(-c2cccc3ccccc23)c(=O)n1Cc1ccccc1 | 0.647 ± 0.1 | 0.501 ± 0.15 | 0.653 ± 0.044 | 0.473 ± 0.016 | 0.441 ± 0.14 | 0.81 ± 0.12 | 0.181 (inactive)
6 | CCOc1ccc(CN(CCc2ccc3c(c2)OCO3)Cc2ccc3ccccc3c2)cc1 | 0.733 ± 0.083 | 0.954 ± 0.063 | 0.781 ± 0.053 | 0.197 ± 0.0058 | 1.54 ± 0.2 | 1.2 ± 0.16 | 0.989 (active)
7 | CC(=O)N[C@@H](CS)C(=O)O | 1.1 ± 0.082 | 1.05 ± 0.096 | 1.04 ± 0.052 | 0.931 ± 0.065 | 0.982 ± 0.076 | 1.04 ± 0.087 | 0.995 (active)
8 | COc1cccc(CCNC(=O)CC2CSc3nc4c(c(=O)n32)CCCC4)c1 (stereo unspecified) | 1.22 ± 0.069 | 1.07 ± 0.083 | 1.05 ± 0.096 | 0.886 ± 0.034 | 1.06 ± 0.052 | 1.13 ± 0.11 | 0.996 (active)
9 | O=C(CCCc1ccccc1)NCC1(O)CCCC1 | 0.858 ± 0.079 | 0.968 ± 0.078 | 0.867 ± 0.049 | 0.968 ± 0.05 | 0.977 ± 0.061 | 0.917 ± 0.23 | 1.01 (active)
10 | CCCCc1oc2ccc(NS(C)(=O)=O)cc2c1C(=O)c1ccc(OCCCN(CCCC)CCCC)cc1.Cl | 0.403 ± 0.048 | 0.998 ± 0.099 | 1.3 ± 0.14 | 0.945 ± 0.067 | 1.2 ± 0.12 | 1.27 ± 0.18 | 0.29 (inactive)
11 | O=S(=O)(Nc1nc2ccccc2n2nnnc12)c1ccc(F)cc1 | 1.01 ± 0.1 | 1.03 ± 0.068 | 0.934 ± 0.067 | 0.865 ± 0.021 | 1.21 ± 0.15 | 0.964 ± 0.25 | 1.01 (active)
12 | CC12CCC(CC1)C(C)(C)O2 | 1.17 ± 0.28 | 1.05 ± 0.14 | 0.968 ± 0.074 | 0.956 ± 0.033 | 1.21 ± 0.15 | 1.15 ± 0.12 | 0.994 (active)
13 | COc1cccc(C2Nc3ccccc3-c3nnc(SC)nc3O2)c1OCC(=O)O (stereo unspecified) | 0.989 ± 0.099 | 0.988 ± 0.054 | 0.864 ± 0.082 | 1.03 ± 0.068 | 1.65 ± 0.11 | 1.24 ± 0.076 | 1 (active)
